From PubChem BioAssay (Tox21)
Results filed as inconclusive are left out. Calls of active or inactive are those of the source. Unless noted, calls follow the shape of the dose curve; as a rule, active = well fitted curve in the direction sought with a large enough effect in the repeat runs; inconclusive = weak or mixed curves; inactive = no such curve, though single readings can be large; an effect the other way counts as inactive or inconclusive.

Columns and labels:
[1] = qHTS assay for small molecule agonists of the p53 signaling pathway (AID 651631; calls by dose curve; also: nearly all actives have a fitted effect of over 15% in size)
Method in brief: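 HCT-116 cells carrying a stable p53 response element–beta-lactamase reporter were plated, rested 5 h at 37 °C, then exposed to compound in DMSO for 16 h at 37 °C; reporter activity was read as FRET substrate fluorescence after 2 h at room temperature.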

[2] = qHTS assay for small molecules that induce genotoxicity in human embryonic kidney cells expressing luciferase-tagged ATAD5 (AID 651632); also: nearly all actives have a fitted effect of over 15% in size
Method in brief: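 Test compounds were delivered by pin tool onto HEK293T reporter cells (2,000/well) expressing ATAD5 fused to luciferase. After 16 hr at 37C, 5% CO2, Amplite was added for 30 min at room temperature and luminescence was measured.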

[3] = qHTS assay for small molecule agonists of the p53 signaling pathway - cell viability (AID 651633; calls by dose curve; also: nearly all actives have a fitted effect of over 30% in size)
Method in brief: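 p53RE-bla cells were treated with compound for 16 hours at 37 C. Cytotoxicity was then measured as CellTiter-Glo luminescence after 30 min at room temperature.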

[4] = qHTS assay for small molecules that induce genotoxicity in human embryonic kidney cells expressing luciferase-tagged ATAD5 - cell viability (AID 651634; calls by dose curve; also: nearly all actives have a fitted effect of over 25% in size)
Method in brief: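 Quantitative high-throughput format. HEK293T cells expressing ATAD5 fused to luciferase were plated at 2,000 cells/well and treated 15.5 hr with compound versus DMSO. Viability was determined by fluorescent live-cell protease substrate, 30 min at 37C.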

[5] = qHTS assay for small molecule disruptors of the mitochondrial membrane potential - cell viability (AID 720634; calls by dose curve;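 also: human HepG2 liver cancer cells; nearly all actives have a fitted effect of over 20% in size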)
Method in brief: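 Same-well counter-screen: following the MMP dye addition, CellTiter-Glo was added to 1 hr compound-treated HepG2 cells and luminescence read after 30 min at room temperature.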

[6] = qHTS assay for small molecule disruptors of the mitochondrial membrane potential (AID 720635)
Method in brief: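 HepG2 cells exposed to compound 1 hr at 37C, then Mito-MPS dye 30 min. Ratio read of aggregate (540/590 nm) versus monomer (490/535 nm) fluorescence.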

[7] = qHTS assay to test for compound auto fluorescence at 590 nm (red) in HepG2 cells (AID 720674)
Method in brief: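 HepG2 cells, 2,000 per well in MEM with 10% FBS, attached overnight at 37 C, then got 23 nL compound or DMSO. After 1 hr at 37 C, 5% CO2, red fluorescence was read at 540/590 nm against Rose Bengal sodium as reference.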

[8] = qHTS assay to test for compound auto fluorescence at 535 nm (green) in HepG2 cells (AID 720675)
[9] = qHTS assay to test for compound auto fluorescence at 590 nm (red) in HEK293 cells (AID 720679)
Method in brief: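 Plates of HEK293 cells (10% dialyzed FBS) are treated with 23 nL compound or DMSO vehicle after a 4-5 hr attachment period, incubated overnight at 37C, and read for red fluorescence at 540/590nm.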

[10] = qHTS assay to test for compound auto fluorescence at 535 nm (green) in HEK293 cells (AID 720680)
[11] = qHTS assay to test for compound auto fluorescence at 460 nm (blue) in HEK293 cell free culture (AID 720681)
Method in brief: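 Compounds were added to cell-free DMEM with 10% FBS and fluorescence read directly. The blue channel used 405 nm excitation and 460 nm emission, with triamterene as the reference fluorophore.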

[12] = qHTS assay to test for compound auto fluorescence at 535 nm (green) in HEK293 cell free culture (AID 720682)
Method in brief: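 Read-out: 485/535 nm fluorescence intensity, calibrated against fluorescein. Medium only (DMEM + 10% FBS, no cells); test compound or DMSO vehicle added by pintool before plate reading.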

[13] = qHTS assay to test for compound auto fluorescence at 590 nm (red) in HEK293 cell free culture (AID 720683)
Method in brief: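 Cell-free wells of DMEM with 10% FBS received compound, and intrinsic fluorescence was read at excitation/emission 540/590 nm. Values expressed as equivalence to Rose Bengal sodium.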

[14] = qHTS assay to test for compound auto fluorescence at 590 nm (red) in HepG2 cell free culture (AID 720684)
Method in brief: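 Rose Bengal sodium served as the reference for red signal. Test compounds were dispensed into serum-containing MEM (10% FBS) without cells, and plates were read at 540/590 nm.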

[15] = qHTS assay to test for compound auto fluorescence at 460 nm (blue) in HepG2 cell free culture (AID 720685)
Method in brief: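 Cell-free plates of MEM plus 10% FBS received 23 nL compound or DMSO vehicle; blue-channel (405/460 nm) intensity scored against triamterene as reference fluorophore.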

[16] = qHTS assay to test for compound auto fluorescence at 535 nm (green) in HepG2 cell free culture (AID 720686)
[17] = qHTS assay to test for compound auto fluorescence at 460 nm (blue) in HepG2 cells (AID 720687)
Method in brief: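 HepG2 cells in MEM with 10% FBS, attached overnight at 37 C, were exposed to compound or DMSO for 1 hr at 37 C, 5% CO2. Blue fluorescence was read at 405/460 nm, with triamterene as reference fluorophore.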

[18] = target: Glucocorticoid receptor (Homo sapiens) (UniProt P04150); assay: qHTS assay to identify small molecule agonists of the glucocorticoid receptor (GR) signaling pathway (AID 720691; active = well fitted activation curve with a large enough effect in the signal ratio in the repeat runs, not every such curve was filed as active; the % refers to the signal ratio); details: GR-bla HeLa, beta-lactamase reporter ratio, 18 h; activation: at 62.4 µM (top of the series)
Method in brief: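 A HeLa cervical cancer line expressing GR and a glucocorticoid response element-driven beta-lactamase gene is treated with compounds for 18 h; LiveBLAzer B/G FRET substrate is then applied and fluorescence read.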

[19] = target: Glucocorticoid receptor (Homo sapiens) (UniProt P04150); assay: qHTS assay to identify small molecule antagonists of the glucocorticoid receptor (GR) signaling pathway (AID 720692; active = well fitted inhibition curve with a large enough effect in the signal ratio in the repeat runs, not every such curve was filed as active; the % refers to the signal ratio)
Method in brief: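 GRE-bla HeLa line, dex-stimulated (5 nM final). Compound exposure 18 h, 37 C. Beta-lactamase FRET read after 2 h RT substrate.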

[20] = qHTS assay to test for compound auto fluorescence at 460 nm (blue) in HEK293 cells (AID 720678)
Method in brief: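 After cell attachment (4-5 hr, 37C), compounds were pinned onto HEK293 monolayers in 10% dialyzed FBS medium. The blue channel (405/460 nm) was read following overnight culture. Equivalency was calculated against triamterene.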

Measured: Potency

Sequence of Glucocorticoid receptor (Homo sapiens) (P04150 whole entry, looked up): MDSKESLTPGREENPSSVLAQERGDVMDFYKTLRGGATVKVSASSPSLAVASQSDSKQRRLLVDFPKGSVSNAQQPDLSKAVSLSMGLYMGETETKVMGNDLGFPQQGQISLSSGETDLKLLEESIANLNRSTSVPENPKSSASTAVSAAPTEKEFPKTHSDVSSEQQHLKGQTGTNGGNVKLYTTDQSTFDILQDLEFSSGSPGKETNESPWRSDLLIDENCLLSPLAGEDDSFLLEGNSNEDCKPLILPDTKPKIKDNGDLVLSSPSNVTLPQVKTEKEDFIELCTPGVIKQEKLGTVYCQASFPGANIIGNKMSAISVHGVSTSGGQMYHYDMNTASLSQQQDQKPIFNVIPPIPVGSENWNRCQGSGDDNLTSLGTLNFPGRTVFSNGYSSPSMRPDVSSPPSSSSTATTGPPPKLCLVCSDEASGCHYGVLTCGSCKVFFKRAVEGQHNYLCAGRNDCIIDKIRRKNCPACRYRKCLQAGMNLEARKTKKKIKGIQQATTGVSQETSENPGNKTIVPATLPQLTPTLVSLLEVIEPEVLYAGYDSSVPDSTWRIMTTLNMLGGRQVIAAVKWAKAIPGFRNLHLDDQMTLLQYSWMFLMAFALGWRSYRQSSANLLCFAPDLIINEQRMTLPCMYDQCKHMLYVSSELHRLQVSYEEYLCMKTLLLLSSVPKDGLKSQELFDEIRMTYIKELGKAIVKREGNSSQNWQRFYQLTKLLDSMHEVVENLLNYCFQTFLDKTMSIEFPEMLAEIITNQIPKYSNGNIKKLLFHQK

C/C=C/C1=C(C(=O)O)N2C(=O)[C@@H](NC(=O)[C@H](N)c3ccc(O)cc3)[C@H]2SC1
not listed: [20]
inactive: all other assays above

CO/N=C(\C(=O)N[C@@H]1C(=O)N2C(C(=O)[O-])=C(C[n+]3cccc4c3CCC4)CS[C@H]12)c1csc(N)n1
not listed: [8] | [18] | [19]
inactive: all other assays above

CC[C@@H](C)[C@H](N)C(=O)O
not listed: [12]
inactive: all other assays above

CCc1cn([C@H]2C[C@H](O)[C@@H](CO)O2)c(=O)[nH]c1=O
not listed: [12]
inactive: all other assays above

CO/N=C(\C(=O)N[C@@H]1C(=O)N2C(C(=O)[O-])=C(C[n+]3ccc(N)n3CCO)CS[C@H]12)c1csc(N)n1
not listed: [12]
inactive: all other assays above

CSCCC(N)C(=O)O (configuration not stated)
not listed: [12]
inactive: all other assays above
